# Reference: PMC12431657, “Discovery and mechanistic insights of dibenzoylmethane as a broad spectrum inhibitor of coronavirus” (PLOS Pathogens, 2025)
# Where a name gives a salt, the structure may show the parent alone. Read-outs that look alike come from different tables or passages of the source. In all, about 3,300 compounds went through this assay and about 95 (3%) showed an effect of 50% or more. The sample holds strong results, similar compounds and a random draw of the others, so the mix is not that of the screen.
# Test system: HCoV-229E
# Design: species or system Huh-7; HTS, protection from HCoV-229E induced cell death, luminescent cell viability (CellCounting-Lite 2.0), inhibition rate
# Conditions: 24 h post infection, 1 h compound pre-incubation, 10 µM, inhibitor
SMILES,"229E Inhibition rate (229E Inhibition rate, 24 h)",229E Inhibition rate
C[N+]1(C)CCC[C@H]1C(=O)[O-] [Stachydrine hydrochloride],11.8%,–
C[C@H]1CC[C@]2(NC1)O[C@H]1C[C@H]3[C@@H]4CC[C@H]5C[C@@H](O)CC[C@]5(C)[C@H]4CC[C@]3(C)[C@H]1[C@@H]2C [Tomatidine (hydrochloride)],28.3%,–
C[C@@H]1CC[C@@]2(OC1)O[C@H]1C[C@H]3[C@@H]4CC[C@H]5C[C@@H](O)CC[C@]5(C)[C@H]4CC[C@]3(C)[C@H]1[C@@H]2C [Tigogenin],–,11%
C[C@H]1CC[C@]2(NC1)O[C@H]1C[C@H]3[C@@H]4CC[C@H]5C[C@@H](O)CC[C@]5(C)[C@H]4CC[C@]3(C)[C@H]1[C@@H]2C [Tomatidine],55.9%,–
COc1cc(-c2oc3cc(O)cc(O)c3c(=O)c2O)ccc1O [Isorhamnetin],–,7.4%
COc1cc2c(cc1O)CC[N+](C)(C)[C@@H]2Cc1ccc(O)cc1 [Lotusine (hydroxide)],–,0%
COc1cc(/C=C/C(=O)OC[C@H]2O[C@H](O[C@]3(CO)O[C@H](CO)[C@@H](O)[C@@H]3OC(=O)/C=C/c3cc(OC)c(OC)c(OC)c3)[C@H](O)[C@@H](O)[C@@H]2O)cc(OC)c1O [Tenuifoliside C],–,19.9%
Cc1ccc(C(=O)O)cc1 [p-Toluic acid],–,6.6%
CC(C)=CC(=O)C[C@H](C)c1ccc(C)cc1 [ar-Turmerone],–,53%
CC(=O)c1ccc(C)cc1 [4'-Methylacetophenone],–,8.7%
"CC1=COC(=O)[C@H]2[C@@H]1CC[C@@H]2C [4aα,7α,7aα-Nepetalactone]",–,8.3%
CC(=O)CCc1ccc(O[C@@H]2O[C@H](CO)[C@@H](O)[C@H](O)[C@H]2O)cc1 [Raspberry ketone glucoside],–,19.3%
C=C[C@H]1CN2CC[C@]3(C(=O)Nc4ccccc43)[C@@H]2C[C@@H]1/C(=C\OC)C(=O)OC [Corynoxeine],–,15.2%
CC[C@]12CCCN3CCc4c(n(c5ccccc45)[C@@](O)(C(=O)OC)C1)[C@@H]32 [Vincamine],–,16.6%
CC[C@]12CCCN3CCc4c(n(c5ccccc45)C(=O)C1)[C@@H]32 [Vinburnine],–,22.5%
CCOC(=O)C1=C[C@]2(CC)CCCN3CCc4c(n1c1ccccc41)[C@@H]32 [Vinpocetine],–,50%
C/C=C(/C)C(=O)O[C@H]1c2cc3c(c4c2[C@@]2(CO4)C(=O)C(OC)=C(OC)C=C2C[C@@H](C)[C@H]1C)OCO3 [Heteroclitin D],–,47.7%
